Shown are actives, neighbours in structure and some others; about 19% of the full set was active somewhere.
DT40 TDP1 no CPT: qHTS for Inhibitors of human tyrosyl-DNA phosphodiesterase 1 (TDP1): qHTS in cells in absence of CPT; hit rate 15% among 420,000; AID 686978, 2013; DT40 Tdp1-/- hTDP1 cells, no CPT, ATP luminescence, 48 h; Potency, µM (top dose mostly 46.2 µM), inactives show at the highest dose activity change, negative = growth inhibition, most hits filed as inhibitors; further: potency means the concentration at half of the fitted maximal effect; nearly all actives have a fitted effect of over 55% in size
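Seeded 400 DT40-hTDP1 cells/well (vehicle DMSO, no 20 nM CPT); pinned compounds; ≥48 hr at 37 °C; CellTiter-Glo luminescence as viability measure.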
Giardia kill: Small Molecules that selectively kill Giardia lamblia: qHTS | Giardia lamblia trophozoite viability | activity change, % at 7.66 µM, hits read low | hit rate 0.15% among 340,000; in the data active means activity change below about -80%; inconclusive means between about -30% and that limit;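 further: parasites exposed to compound for two days anaerobically before the ATP read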
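Giardia lamblia trophozoites (100 cells/well) were incubated with compounds for 48 h at 37 deg C under anaerobic conditions. Viability was read as ATP content by one-step luminescence after 15-30 min at room temperature.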
IL-1B inflam inh: qHTS for Inhibitors of Inflammasome Signaling: IL-1-beta AlphaLISA Primary Screen. THP-1 LPS/ATP IL-1B secretion, AlphaLISA, 16 h; active compounds read low. activity change, % at 57.5 µM. hit rate 4.7% among 360,000; in the data active means activity change below about -50%; inconclusive means mostly about -30% to -49%
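THP-1 cells pretreated 1 hr with compounds (up to 57.5 uM final), then stimulated with LPS (250 ng/mL final) plus ATP (1.25 mM final); secreted IL-1B measured by AlphaLISA after 16 hr, decreased signal indicating inhibition.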
DT40 TDP1 CPT: qHTS for Inhibitors of human tyrosyl-DNA phosphodiesterase 1 (TDP1): qHTS in cells in presence of CPT; chicken DT40 Tdp1-/-;hTDP1 cells + 20 nM CPT, ATP luminescence, 48 h; Potency, µM (doses to about 46.2 µM), for the others: at the highest dose activity change, negative = growth inhibition, actives largely listed as inhibitors; hit rate 12% among 420,000; AID 686979, 2013; further: potency means the concentration at half of the fitted maximal effect; nearly all actives have a fitted effect of over 55% in size
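Chicken DT40 Tdp1-/- cells complemented with human TDP1, 400 cells/well, exposed to compounds plus 20 nM camptothecin for at least 48 h at 37 C; viability read as ATP content by CellTiter-Glo luminescence.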
TDP1 block: qHTS Assay for Inhibitors of Tyrosyl-DNA Phosphodiesterase (TDP1); Tyrosyl-DNA phosphodiesterase 1 (Homo sapiens), Q9NUW8; recombinant TDP1, AlphaScreen DNA substrate cleavage; Potency, µM (titrated, usually from 130 µM), for the others: top-dose activity change, negative = inhibition, hits mostly inhibitors; hit rate 0.28% among 350,000; further: potency means the concentration at half of the fitted maximal effect; nearly all actives have a fitted effect of over 40% in size
Target sequence (Q9NUW8 whole entry, looked up): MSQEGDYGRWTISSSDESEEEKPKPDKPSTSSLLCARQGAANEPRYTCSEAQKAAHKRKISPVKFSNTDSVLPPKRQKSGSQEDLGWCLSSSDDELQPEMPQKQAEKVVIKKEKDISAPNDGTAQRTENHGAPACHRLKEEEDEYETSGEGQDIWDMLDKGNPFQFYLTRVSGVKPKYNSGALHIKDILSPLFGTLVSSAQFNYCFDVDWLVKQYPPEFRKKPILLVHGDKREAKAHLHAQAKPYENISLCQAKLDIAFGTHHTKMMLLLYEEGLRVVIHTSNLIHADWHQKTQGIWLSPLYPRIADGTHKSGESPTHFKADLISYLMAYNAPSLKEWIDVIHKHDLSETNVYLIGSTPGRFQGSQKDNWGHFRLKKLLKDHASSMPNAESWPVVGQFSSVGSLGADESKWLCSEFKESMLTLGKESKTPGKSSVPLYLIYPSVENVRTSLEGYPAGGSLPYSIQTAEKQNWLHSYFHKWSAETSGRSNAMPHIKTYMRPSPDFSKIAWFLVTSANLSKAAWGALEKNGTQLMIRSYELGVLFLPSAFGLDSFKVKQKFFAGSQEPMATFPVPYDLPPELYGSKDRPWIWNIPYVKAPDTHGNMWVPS
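Signal: AlphaScreen proximity between streptavidin donor and anti-FITC acceptor beads on intact substrate. Reaction: Tdp1 1 nM, substrate 15 nM final, 5 min RT after 15 min compound preincubation.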
ELG1 DNA repair: qHTS screen for small molecules that inhibit ELG1-dependent DNA repair in human embryonic kidney (HEK293T) cells expressing luciferase-tagged ELG1. AID 504467, 2011. Potency, µM (doses to about 46.1 µM), without a hit: at the top dose activity change, negative = inhibition, most hits filed as inhibitors. HEK293T ELG1-luciferase reporter, luminescence, 16 h; DNA damage induced by 5-fluorouridine. hit rate 2.3% among 330,000; further: potency means the concentration at half of the fitted maximal effect; nearly all actives have a fitted effect of over 55% in size
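In this reporter screen, reduction of luminescence relative to DMSO vehicle indicated activity. Compounds and 5-fluorouridine were added together to 2,000 cells per well, incubated for 16 hr at 37 °C, then developed with ONE-Glo.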
Starred values were filed as active, the others as inactive; ? = inconclusive; / = not tested or not shown; [ ] = dose if it differs, or a comment. Unless noted, the call rests on the fitted dose curve; in most records, active means well fitted curve in the direction sought with a large enough effect; inconclusive means small, poorly fitted or top-dose-only effect, or another doubt; inactive means no such curve, though single readings can be large; an effect the other way counts as inactive or inconclusive. On the % scale 0 is the no-effect control and ±100 the full control effect.

SMILES	DT40 TDP1 no CPT	Giardia kill	IL-1B inflam inh	DT40 TDP1 CPT	TDP1 block	ELG1 DNA repair
CCCn1c(NC(=O)c2ccc(F)cc2)nc2ccccc21	?	-5.2	29.2	-18.2%	2.4%	2.2%
Cc1nnsc1C(=O)N1CCCC(Nc2ccc(F)c(F)c2)C1 (centres undefined)	3.1%	-6.3	0.0	-3.2%	1.2%	17.9%
CCCCCNC(=O)C(C#N)c1nc2ccccc2nc1N1CCCC1 (centres undefined)	?	-5.1	19.4	-4.4%	4.8%	13.7%
O=C(Nc1ccncc1)c1ccc(Cl)c(S(=O)(=O)N2CCCCC2)c1	16.4µM*	-2.9	-11.2	13µM*	2.5%	?
S=c1nc[nH]c2c1cnn2Cc1ccccc1	3.66µM*	12.5	34.9	10.3µM*	/	-19.2%
COc1ccc(C2CC(=O)N(CC(=O)Nc3ccc(C(F)(F)F)cc3)c3ccccc3S2)cc1 (centres undefined)	/	/	/	/	2.0%	/
Cc1nc(-c2cccc(S(=O)(=O)N3CCC(C(=O)NCc4ccccc4Cl)CC3)c2)no1	-88.5%	/	/	18.4µM*	6.4%	/
Cc1cc(C)c(Cn2cnc(-c3ccc([N+](=O)[O-])cc3)c2)c(C)c1	14.6µM*	26.4	-63.7*	13µM*	6.4%	-28.8%
O=C(Nc1ccccc1O)c1cc(S(=O)(=O)N2CCCC2)ccc1Cl	20.6µM*	/	/	?	-0.4%[12.3 µM]	/
Cc1cc(C)cc(NC(=O)C2CCCCN2S(=O)(=O)c2ccccc2)c1 (centres undefined)	13µM*	/	-3.3	20.6µM*	/	/
O=C(COc1cccc2c1CCNC2=O)Nc1ccc(Cl)cc1	?	7.6	-2.5	18.4µM*	/	?
COc1ccc(-c2nnc3n(CCc4ccccc4)c(=O)c4ccccc4n23)cc1OC	23.1µM*	16.2	?	?	0.0%	6.51µM*
COc1ccc(C(=O)N(Cc2ccc(N(C)C)cc2)Cc2ccco2)cc1Cl	14.6µM*	/	/	16.4µM*	14.7%	/
N#Cc1ccc(Cl)cc1NC(=O)CNCc1cccs1	1.5%	10.9	32.8	9.1%	/	-4.5%
COCC(C)n1c(SCc2cc(C(=O)OC)c(C)o2)nc2ccccc2c1=O (centres undefined)	5.8µM*	11.1	-12.6	4.11µM*	1.9%	?
COc1ccc(N2CC(NC(=O)NCCC(C)C)CC2=O)cc1 (centres undefined)	-20.7%	21.8	-64.5*	?	2.8%	-3.0%
O=C(Nc1nc(-c2cccs2)c(-c2cccs2)s1)C1CCCC1	14.6µM*	-1.6	0.0	16.4µM*	-1.1%	-23.7%
NNC(=S)NC1CCCCCCCCCCC1	8.2µM*	-7.6	0.0	?	8.7%	?
CC(C)(C)C1CCC(=O)N(CCC#N)CC1 (centres undefined)	3.7%	-4.6	-3.9	-9.8%	/	2.1%
Cc1ccc2cccc(OCC(=O)N3CC(C)CC(C)C3)c2n1 (centres undefined)	-28.6%	-10.0	18.9	2.9%	4.8%	13.1%
COc1ccc(C(=O)NC(=S)Nc2ccc(N3CCOCC3)cc2)cc1Cl	20.6µM*	9.7	-14.5	?	9.5%	?
Cc1ccc(NC(=O)C(C)Sc2nc(=O)cc(N)n2-c2cccc(C)c2)cc1 (centres undefined)	-21.9%	/	/	-9.6%	/	/
CC(=O)OCON[N+]([O-])=NC(C)C	?	?	/	11.2µM*	0.3%	/
O=C(NC(=O)c1ccccc1O)c1ccc(C(F)(F)F)cc1	7.31µM*	-8.8	-69.4*	11.6µM*	/	?
O=C(OCC#CCSc1nnc(-c2cccc3ccccc23)o1)c1sc2ccccc2c1Cl	/	/	/	/	-2.1%	/
SMILES	DT40 TDP1 no CPT	Giardia kill	IL-1B inflam inh	DT40 TDP1 CPT	TDP1 block	ELG1 DNA repair
Cc1ccc2nc(SCC(=O)N3CCC(C)CC3)nc(=O)n2c1	-15.3%	-1.7	0.0	?	-9.2%	19.4%
CCCSc1nnc(CSc2nc(C)cc(C)n2)n1C	-12.9%	1.4	-13.7	-5.5%	3.6%	11.4%
CCn1cnc2sc(C(=O)Oc3ccc(Br)cc3)c(C)c2c1=O	?	10.4	-8.9	-12.9%	-4.9%	16.0%
CCN(c1ccc(OC)cc1)S(=O)(=O)N1CCCC(C(=O)NCc2cccc(C)c2)C1 (centres undefined)	?	-2.0	-0.3	?	/	-6.2%
C=Cc1ccc(Cn2c(=O)n(-c3cccc(C)c3)c(=O)c3c2c2cc(C)ccc2n3C)cc1	?	/	/	?	5.6%	/
COc1ccc(NC(=O)CSc2cn(CC(=O)N3CCOCC3)c3ccccc23)cc1OC	?	/	/	?	-2.6%	/
NCCNC(=O)c1c(O)c2cccc3c2n(c1=O)CCC3	?	3.5	-91.7*	-2.5%	/	?
CC(=O)NN(O)C1N(C)C(=O)N(Cc2ccccc2)C1(C)C (centres undefined)	-9.1%	-9.8	15.1	14.3%	/	/
Cc1ccc(-n2nnnc2SCC(=O)Nc2ccccc2-c2ccccc2)cc1C	?	7.1	-7.4	?	5.3%	?
CCOc1ncccc1C(=O)N1CCN(c2cccc(C)c2C)CC1	0.581µM*	-7.7	9.2	0.517µM*	3.8%	-17.6%
COc1cccc(N(C(=O)Cn2nnc(-c3ccc(Cl)cc3)n2)C(C(=O)NCC2CCCO2)c2ccc(C)cc2)c1 (centres undefined)	20.6µM*	0.2	-9.2	16.4µM*	2.4%	13.7%
Cc1[nH]n2c(=O)cc(-c3ccc([N+](=O)[O-])cc3)nc2c1-c1ccccc1	7.31µM*	0.4	37.4	11.6µM*	/	/
CCOC(=O)c1c(C)oc2c1c(C=NCCO)c(O)c1ccccc12	?	21.4	-111.5*	-68.9%	3.1%	?
O=C(OCc1ccccc1)c1cc(S(=O)(=O)N2CCCCC2)ccc1N1CCOCC1	?	3.4	-6.8	?	-1.0%	?
COc1ccc(-c2cccc3c2OC(CNC(=O)c2ccccc2-n2cccn2)C3)nn1 (centres undefined)	?	/	/	-15.3%[9.04 µM]	/	/
